These results are taken from PubChem BioAssay AID504700 (The Scripps Research Institute Molecular Screening Center, 2011).

The campaign covered roughly 340,000 compounds. About 270 (0.079%) were called active.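 Rule for the calls: active = activation above a cutoff set at the mean over all compounds plus 3 SD (cut at about 18% in these data); inactive = the rest.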 This excerpt belongs to a sample that is enriched for actives.

The assay deals with cAMP-dependent protein kinase catalytic subunit beta (Homo sapiens) + cAMP-dependent protein kinase type II-beta regulatory subunit (Homo sapiens) (UniProt P22694+P31323). In words: compounds dissociating PKAc from R2B subunit – biochemical, fluorescence polarization, Cy5-IP20, human, primary screen (AID 504700).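 Note: higher means more holoenzyme dissociation and a rise in polarization.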 Particulars: PKA-R2B holoenzyme dissociation, at 11.4 µM, active compounds read high, 0% DMSO only, 100% 113 µM cGMP, R2B truncated from residue 108, S112A mutant. (In general: In fluorescence polarisation assays a small probe gives low polarisation when free and higher when bound to something large.)
cAMP-dependent protein kinase catalytic subunit beta (Homo sapiens) + cAMP-dependent protein kinase type II-beta regulatory subunit (Homo sapiens), sequence (P31323 whole entry, looked up, other chains not shown, the tested form may be a part): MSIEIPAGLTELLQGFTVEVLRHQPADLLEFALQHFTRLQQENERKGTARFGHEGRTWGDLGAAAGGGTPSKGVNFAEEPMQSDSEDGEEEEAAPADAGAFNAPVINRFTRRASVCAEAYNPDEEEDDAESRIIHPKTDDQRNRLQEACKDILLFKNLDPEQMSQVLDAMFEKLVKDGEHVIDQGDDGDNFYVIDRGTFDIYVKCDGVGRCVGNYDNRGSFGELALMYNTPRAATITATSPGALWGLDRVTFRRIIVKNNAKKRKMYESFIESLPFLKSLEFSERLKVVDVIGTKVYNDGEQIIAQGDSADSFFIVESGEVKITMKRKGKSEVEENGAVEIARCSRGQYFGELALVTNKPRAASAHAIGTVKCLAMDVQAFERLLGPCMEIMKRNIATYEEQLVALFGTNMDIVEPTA
With `CC1=C(C(=O)N2CCOCC2)CC(CC(=O)NCc2ccco2)C(=O)N1Cc1ccc(F)cc1` (stereo not drawn), the activation was -2.68% (inactive).
Next, `COc1ccc2nc(-c3ccccn3)ccc2c1`: -2.17% (inactive); `O=S(=O)(NCCNS(=O)(=O)c1ccccc1)c1ccccc1`: 21.6% (active).
Then `CC(=O)Nc1ccc2nc(NC(=O)CS(=O)(=O)c3ccc(F)cc3)sc2c1`, with -8.48% (inactive).
Next, `O=C(CCN1CCCCC1)Nc1ccc(F)c(F)c1`: -4% (inactive); `C[C@@H]1CN([C@H](C)CO)C(=O)CCCn2nncc2CO[C@@H]1CN(C)C(=O)OCc1ccccc1`: -4.31% (inactive); `CSc1ncnc2c1ncn2CCCNCC(C)c1ccccc1` (stereo not drawn): -3.46% (inactive).
For the compound `COc1ccccc1C1SCCN1C(=O)c1ccc([N+](=O)[O-])cc1` (stereo not drawn), the activation is 0.16% (inactive).
Next, `COC(=O)[C@H]1C[C@H](OC(=O)NCc2ccccc2)[C@@]2(O)CN(S(=O)(=O)c3ccc(C)cc3)CC2[C@H]1C(=O)OC` (stereo partly drawn): 1.85% (inactive).
Then `O=C(Nc1ccc2c(c1)[C@@H]1C[C@@H](CC(=O)N3CCCCC3)O[C@@H](CO)[C@@H]1O2)NC1CCCCC1`, with -11.6% (inactive).
Consider `CCCCN1C[C@H](c2ccc(Br)cc2)[C@@H](CC(=O)Nc2ccc(Br)cc2)C1=O`, for which the activation is 2.46% (inactive).
For the compound `COCOCCn1cc(CN2CCS(=O)(=O)N(Cc3ccc(-c4ccc(OC)cc4)cc3)C(CC(C)C)C2=O)nn1` (stereo not drawn), the activation was -14.1% (inactive).
Next, `O=C(OCc1cn([C@H]2C[C@H](c3ccccc3)N(C(=O)c3cccs3)C[C@@H]2O)nn1)c1ccccc1`: 4.15% (inactive); `COc1cccc(OCC(=O)NCCS(=O)(=O)N2CCN(c3ccccc3)CC2)c1`: 0.99% (inactive).
As to `Cc1nn(Cc2ccccc2)c(C)c1C(=O)NCCN1C(=O)S/C(=C\c2ccc(F)cc2)C1=O`, the activation was -11.8% (inactive).
Then `COc1ccccc1-n1c(SCC(=O)Nc2ccc(Cl)cc2)nc(O)c(Cc2ccccc2)c1=O`, with 0.18% (inactive); and `COc1ccc(OC)c(NC(=O)C2CCCN2S(=O)(=O)c2ccc3c(c2)CC(C)N3C(C)=O)c1` (stereo not drawn), with -3.21% (inactive); and `C[C@@H]1Cn2cnc(C(=O)Nc3ccc(CNC(=O)OC(C)(C)C)cc3)c2C(=O)N1`, with -0.19% (inactive).
Next, `COc1ccc(CN2C(=O)C(CC(=O)NCc3cccc4ccccc34)CC(C(=O)N3CCOCC3)=C2C)cc1` (stereo not drawn): 2.78% (inactive).
Then `O=S1(=O)CCN(Cc2ccccc2)CC1`, with -1.42% (inactive); and `O=C(COC(=O)CCc1c[nH]c2ccccc12)Nc1cccc(Cl)c1`, with 1.73% (inactive).
As for `CC(C)C1CCN(C(=O)C2CCC(=O)N(C3CCCCCC3)C2)CC1` (stereo not drawn), the activation is -0.9% (inactive).
Then `O=C(NCc1nnnn1-c1ccc(Cl)cc1)c1ccc([N+](=O)[O-])o1`, with -12% (inactive); and `O=C(c1ccc(F)cc1)N1CCCC(C(=O)N2CCCCC2)C1` (stereo not drawn), with -0.42% (inactive); and `COc1cccc(OC)c1C(=O)N1CCN(Cc2ccccc2F)CC1`, with -3.43% (inactive).
Next, `O=C(C[C@H]1C[C@@H]2c3cc(NC(=O)C4CCC4)ccc3O[C@@H]2[C@H](CO)O1)NC1CCCCC1`: -4.88% (inactive).
Turning to `Cc1ccc([C@H]2N[C@]3(CCCN(CC4CCCCC4)C3=O)[C@H]3C(=O)N(Cc4ccccc4)C(=O)[C@@H]23)cc1`, the activation was -3.62% (inactive).
Next, `C[C@@H]1CN([C@@H](C)CO)S(=O)(=O)c2ccc(C#Cc3cccc(F)c3)cc2O[C@H]1CN(C)S(=O)(=O)c1cn(C)cn1`: 7.01% (inactive); `O=C(CNC(=O)c1ccccc1)NCC(=O)OCc1ccc(Cl)cc1`: -2.62% (inactive).
For the compound `CCc1cc(-c2nnn(CCC3COCCO3)c2CC)ccc1-c1cn(Cc2ccc3ccccc3c2)nn1` (stereo not drawn), the activation is 2.92% (inactive).
For the compound `Cc1noc(C)c1NC(=O)N(C)C[C@@H]1Oc2cc(Br)ccc2S(=O)(=O)N([C@@H](C)CO)C[C@H]1C`, the activation is -6.5% (inactive).
Then `C[C@@H]1CN([C@@H](C)CO)C(=O)c2cc(Br)cnc2O[C@H]1CN(C)Cc1ccc(-c2ccccc2)cc1`, with 1.42% (inactive); and `CC1(C)CC(=O)C=C(c2ccccc2CO)C1=O`, with -3.08% (inactive).
Next, `CSC1=NN(c2ccccc2)CN(c2ccccc2)N1C`: 9.82% (inactive); `COc1cccc(Nc2nnc(SCC(=O)N3CC(=O)Nc4ccccc43)s2)c1`: -4.91% (inactive).
Next, `CCCC(=O)Nc1ncnc2c1ncn2[C@@H]1O[C@@H]2OP(=O)(O)OC[C@H]2[C@H]1OC(=O)CCC`: 42.6% (active); `COc1ccc(C/C(C)=N/NC(=O)c2cc(C)oc2C)cc1`: -9.63% (inactive); `CN(Cc1ccccc1)C(=O)CCC1CCN(C(=O)c2ccco2)CC1`: 2.88% (inactive).
With `O=Nc1c(O)cc(O)c2ccccc12`, the activation is -0.7% (inactive).
Turning to `COc1ccc(-c2ccc3[nH]c4c(c3c2)CCN2C[C@H]3[C@H](C)ON(C)[C@H]3C[C@@H]42)cc1`, the activation was -1.96% (inactive).
On to `C[C@H]1Cn2cnc(C(=O)N[C@H](C)c3ccccc3)c2C(=O)N1`, for which the activation was 1.6% (inactive).
Then `COc1cc(C)c(CN2CCN(C(=O)CCC(=O)c3ccc(C)s3)CC2)cc1OC`, with -4.23% (inactive); and `COc1ccc(CC(NC(C)=O)C(=O)NC2CCN(C(=O)c3ccc(OC)c(OC)c3)CC2)cc1OC` (stereo not drawn), with -5.58% (inactive); and `CN1OC[C@@H]2CN(C(=O)c3ccc(-c4ccccc4)cc3)[C@H](c3ccc(-c4cccc(F)c4)cc3)C[C@@H]21`, with -8.75% (inactive).
Regarding `Cc1cn([C@H]2C[C@H](O)[C@@H](CNC(=O)[C@H](N)Cc3cccnc3)O2)c(=O)[nH]c1=O`, the activation is 3.26% (inactive).
For `O=C(CNC(=O)c1ccco1)OCC(=O)c1ccccc1`, the activation was 3.42% (inactive).
Then `Nc1nnn(CC(=O)N/N=C/c2ccc(O)cc2)n1`, with -7.14% (inactive); and `O=C(Nc1cc(F)ccc1F)c1ccc2c(=O)n3c(nc2c1)CCC3`, with 0.72% (inactive); and `Cc1cccc(C(=O)NC2CCN(CC(=O)Nc3cccc(Cl)c3)CC2)c1`, with -3.65% (inactive).
As for `C[C@H]1Cn2cnc(C(=O)N[C@@H](Cc3c[nH]c4ccccc34)C(=O)OC(C)(C)C)c2C(=O)N1`, the activation was -2.27% (inactive).
Next, `C[C@@H]1CN([C@H](C)CO)C(=O)c2cc(Br)cnc2O[C@@H]1CN(C)Cc1cncnc1`: 2.5% (inactive).
Next, `COc1cc(C(=O)N2CCOC23CCN(Cc2ccccc2)CC3)cc(OC)c1OC`: 5.01% (inactive).
Next, `CNC(=O)C[C@H]1C(=O)N(Cc2ccccc2)C[C@@H]1CSC`: -9.1% (inactive); `CCOC(=O)c1cc(-c2sc(NC(=O)c3ccccc3)nc2C)n(Cc2ccccc2)n1`: -0.16% (inactive); `COc1ccc(C(=O)NCC2CCCO2)cc1S(=O)(=O)NCc1ccc(Cl)cc1` (stereo not drawn): -8.65% (inactive).
As to `CCc1cccc(CC)c1N1C(=O)CC(Sc2ccccc2N)C1=O` (stereo not drawn), the activation was 3.56% (inactive).
Next, `CNC(=O)C1CN(C(=O)c2cccc(S(=O)(=O)N3CCc4ccccc43)c2)c2ccccc2O1` (stereo not drawn): 1.53% (inactive).
For the compound `Nc1cccc(OCCCCCOc2cccc(N)c2)c1`, the activation was 5.43% (inactive).
On to `CNC(=O)c1ccc(CN(C)C(=O)c2cc(C3CC3)nc3c2cnn3C(C)C)cc1`, for which the activation was -10% (inactive).
Next, `O=C(NCc1ccccc1)C1CNCC(C(=O)NCc2ccccc2)C1` (stereo not drawn): 9% (inactive); `COc1cc(NC(=O)C2=C(C)OCCS2)c(Cl)cc1C(=O)NCCCN1CCCC(C)C1` (stereo not drawn): -6.54% (inactive); `O=C(CCc1ccc(O)cc1)NN=Cc1cc(Br)ccc1O`: -5.67% (inactive).
Next, `C[C@H]1CN([C@@H](C)CO)C(=O)c2cc(C3=CCCCC3)cnc2O[C@@H]1CN(C)C(=O)Cc1ccccc1`: 4.23% (inactive); `C[C@@H]1CN([C@@H](C)CO)C(=O)c2cc(NS(C)(=O)=O)ccc2O[C@@H](C)CCCCO[C@H]1CN(C)C(=O)Nc1ccc2c(c1)OCO2`: 3.71% (inactive).
Next, `O=C(COC(=O)c1cncc(Br)c1)Nc1ccc(S(=O)(=O)N2CCOCC2)cc1`: -6.43% (inactive).
Consider `O=C(CCCN1C(=O)c2cccc3cccc(c23)C1=O)N1CCN(Cc2ccc3c(c2)OCO3)CC1`, for which the activation is 18.8% (active).
`Cc1cc(C)c2cc(C#N)c(N3CCNCC3)nc2c1`: the activation was 5.23% (inactive).
In the case of `Cc1ccccc1NC(=O)Cc1nc(COC(=O)C(C)(C)Oc2ccc(Cl)cc2)cs1`, the activation was 3.15% (inactive).
`CC(=O)Nc1c(-c2ccc(C)cc2)nc2ccc(Cl)cn12`: the activation is -8.99% (inactive).
Next, `Cc1ccc(-c2ccc(C3=CC(=O)CC(C)(C)C3=O)cc2)cc1`: 9.99% (inactive); `Cc1ccc([C@H]2C[C@H](O)[C@@H](n3cc(COC(=O)c4ccccc4)nn3)CN2C(=O)C2CCCCC2)cc1`: -12.7% (inactive).
Then `O=C(OCc1ccccc1)N1CCC2CC1c1cc(N3CCN(S(=O)(=O)c4cc(Cl)cc(Cl)c4)CC3)ccc12` (stereo not drawn), with -12.1% (inactive); and `CCN(CC)C(=O)C1=C(C)N(Cc2ccc(F)cc2)C(=O)C(CC(=O)NCc2cccc3ccccc23)C1` (stereo not drawn), with 1.37% (inactive).
With `CC1(C)CC(=O)C=C(c2ccc(COC(=O)c3cc(F)cc(F)c3)cc2)C1=O`, the activation is 4.64% (inactive).
Next, `CCCCN1CC(C)(C)[C@H](CC(=O)Nc2ccc(Br)cc2)C1=O`: -7.25% (inactive).
In the case of `Cc1cc(/C=C2/SC(=O)N(CC(=O)N3CCCC3)C2=O)c(C)n1C`, the activation is 2.6% (inactive).
Regarding `COC(=O)c1ccccc1N=NNc1ccc([N+](=O)[O-])cc1`, the activation is 7.66% (inactive).
Next, `C[C@@H]1CN([C@H](C)CO)C(=O)c2cc(-c3ccc(F)cc3)cnc2O[C@H]1CN(C)C(=O)c1ccc(F)cc1`: -10.7% (inactive); `O=S(=O)(NCCc1ccccc1)c1ccccc1`: -0.17% (inactive); `O=C(NCCS(=O)(=O)N1CCN(c2ccccc2)CC1)c1cc(=O)c2ccccc2o1`: -13.1% (inactive).
For the compound `O=NN(CCCl)C(=O)NCCc1cccc[n+]1[O-]`, the activation was -9.83% (inactive).
Then `O=C(O)C1CCCN1c1nc(Cl)ccc1[N+](=O)[O-]` (stereo not drawn), with 5.76% (inactive); and `S=C(NN=Cc1ccccn1)Nc1ccccn1`, with 12.6% (inactive).
